B1: ENSMUSG00000061578.1192|Ksr2 (ssRNA)
RNA: GGGAGUUCUACAGUCCGACGAUCGCUUCGAUAUCCGCAUGCUAUGUCUGCUUUUGUUUCUCCACCAUGCCCCCUGCCACCUCUUCUGACAGUGCUCAGAUUUAUCAGCCACCUGACCCACAGACCCAUAUGGACACACUAGAAAGCCCAUCCUAGGUCUUUCCAUGGUCUCUCACACCCCUGUCCCCGUCCCCUCCACCCCCCGGCAGCAUGCUUCACUCUAUGAAUGAGCCGCUGGGAUAUUGACAUGGAGAUGUGUUGAUGGAAAAAGCCUCCACACCCAACAUAACUCUCCAGAGAGAUACUCUUGCGGUCGCACUAGUGUGGAAUUCUCGGGUGUCAAGG
B2: ENSMUSG00000031028.410|Tub|118:122;252:256 (ssRNA)
RNA: GGGAGUUCUACAGUCCGACGAUCGCUUCGAUAUCCGCAUGCUAAGAUCCCUUACCCCUCAUCCCCUCUUCUUUUUGGUCCUUGGCUGGGUAGCAAAUUGGUGAGAAGAGCAGCCUAGUCUGUAAGAGUGCAGGGCAGCUGGAACCUUAGGCAGCUCCUCUCAUACCUACCGGCUCCACACCCUAACACUCUCCACCCUCUGCUCCAAACCAGUUCUUCUGCAGAGUGGUGAUGUUAGCUUCCCCAGCUCCUCUCCAAGUCUAGCUUUUUCUGUCCUUCUGGCUCCAAGGUGCUCACACACUGUCUCUUGCGGUCGCACUAGUGUGGAAUUCUCGGGUGUCAAGG
B3: ENSMUSG00000022095.49|Fam160b2 (ssRNA)
RNA: GGGAGUUCUACAGUCCGACGAUCGCUUCGAUAUCCGCAUGCUACCUUUUAGAGGAGCUAGAGGAUGGCCAGUGAGCGCCUAGAUGCUGCCCUGCAUGUGUUGCGUGACUAUCUCUGCUAUAUUGUGACCAGGGCCACAACAUGAGACAACUCCAGGGGCCAGGGAGAUGAACUGCUGUCUUUGAGGCUGGCUAAAAAAACAAUCCAGUCCAGAGAGAUGGGGAGGGGGGGAGCAAGAACCCUGUCUGUUACAUUAGGUAUCAUGGAAGCUGCUAAGACUCGGCAGGUUUCUCCGAGGCUUCACCUCUUGCGGUCGCACUAGUGUGGAAUUCUCGGGUGUCAAGG
B4: ENSMUSG00000029636.83|Wasf3|141:145 (ssRNA)
RNA: GGGAGUUCUACAGUCCGACGAUCGCUUCGAUAUCCGCAUGCUAACCAGUGGGUGAUACGUUUUCCUGUUUCUUCCCUUUGCAAAUUGAAUUCCAGGUAGAUAUGGUUGUAGAGGGGAAAGUUUAACAAAUCAGAAUGAAAUGUUUGUCUGUUUGCACACUGGGCCUGGUGGCCUCCAAGGAAAACACAACGAUCGUUUGCUUUCUCUAUCUUGGCGCUUGCAACCGAGAGCGGCCAUUUUUAUGAGGGGAGCCCUGUGGGUACUCAUGUGGAAAGUGCCCACUGACUUUGGCAGAUGGAGUUCCUCUUGCGGUCGCACUAGUGUGGAAUUCUCGGGUGUCAAGG

Over roughly 9,900 sequences, “r (bound/input frequency ratio)” has its median near 0.7; the highest 2% begin near 6.5. The sample as a whole holds a higher share of the highest values than the screen did.

TDP-43, sequence (Q13148 whole entry): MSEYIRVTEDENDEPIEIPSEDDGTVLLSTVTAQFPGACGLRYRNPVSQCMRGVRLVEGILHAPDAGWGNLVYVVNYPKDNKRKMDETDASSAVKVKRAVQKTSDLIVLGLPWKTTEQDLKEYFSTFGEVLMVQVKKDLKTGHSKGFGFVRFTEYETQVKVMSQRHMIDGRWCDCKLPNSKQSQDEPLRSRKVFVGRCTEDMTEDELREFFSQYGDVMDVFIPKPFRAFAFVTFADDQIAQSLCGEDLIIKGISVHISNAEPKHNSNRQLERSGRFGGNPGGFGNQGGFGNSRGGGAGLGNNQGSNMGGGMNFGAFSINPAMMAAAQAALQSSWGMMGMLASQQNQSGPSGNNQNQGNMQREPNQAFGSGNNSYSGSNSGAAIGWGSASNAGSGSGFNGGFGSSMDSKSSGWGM

The test addresses TDP-43 (Homo sapiens, UniProt Q13148 1-414). Put plainly: RNA Bind-n-Seq with designed 260-mer pool; 25 mM Tris-HCl, 150 mM KCl, 3 mM MgCl2, BSA (printed 500 mg/mL), 20 units/mL SUPERase IN; pH not stated; 500 nM RNA pool, 1 h, 4 C; TDP-43 5, 50, 500 nM; high values mean tight binding. The note with it: protein: recombinant; tags: SBP (GST cleaved off with PreScission; pGEX-GST-SBP). The procedure, abridged: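 Recombinant SBP-tagged TDP-43 at 5, 50 or 500 nM was captured on streptavidin beads, then incubated 1 h at 4 °C with 500 nM of an in vitro-transcribed 260-nt 3′ UTR oligo pool in 25 mM Tris-HCl, 150 mM KCl, 3 mM MgCl2, BSA and SUPERase IN. Bound RNA was washed, eluted with biotin, reverse transcribed, PCR-amplified and sequenced. Binding is R, each oligo's mapped-read-normalized abundance in the bound sample divided by its abundance in input. Duplicates used two independent protein batches.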
Take B1: the binding signal was 1.3 R (bound/input frequency ratio).
As for B2, the figure is 2.59 R (bound/input frequency ratio).
As for B3, the figure is 1.16 R (bound/input frequency ratio); as for B4, 1.97 R (bound/input frequency ratio).

The values are drawn from paper PMC12864922, “TDP-43 directly inhibits mRNA accumulation in neurites through modulation of mRNA stability”.
